Assay [1] in a line: NCI Yeast Anticancer Drug Screen. Data for the rad50 strain (AID 155).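 Further: 0% = growth of vehicle-only cultures of the same strain.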 As to conditions: S. cerevisiae rad50 strain growth inhibition, hits give high values. In short, it runs like this:
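Vehicle-treated cultures provide the reference for the growth inhibition reported for compound-exposed, repair-deficient yeast.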

The nature of assay [2]: NCI Yeast Anticancer Drug Screen. Data for the mec2-1 strain (AID 157). As to conditions: S. cerevisiae mec2-1 strain, hits give high values. In short, it runs like this:
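Each compound was tested on mec2-1 yeast, a strain altered in DNA damage repair or cell cycle control. Growth inhibition is reported relative to vehicle.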

Assay [3] in a line: NCI Yeast Anticancer Drug Screen. Data for the sgs1 mgt1 strain (AID 161).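 Further: 0% = growth of cultures given vehicle only.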 As to conditions: S. cerevisiae sgs1 mgt1 strain, hits give high values. In short, it runs like this:
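Test agents were incubated with a DNA-repair-mutant yeast strain. Growth was then read and compared against vehicle-treated controls.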

A short description of assay [4]: NCI Yeast Anticancer Drug Screen. Data for the cln2 rad14 strain (AID 165).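 Further: 0% = growth equal to vehicle treated cultures.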 The conditions noted are these: S. cerevisiae cln2 rad14 strain, hits give high values. An outline of the steps:
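Test compounds were added to cln2 rad14 yeast cultures; inhibition of growth was then determined by comparison with vehicle treatment.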

A short description of assay [5]: NCI Yeast Anticancer Drug Screen. Data for the bub3 strain (AID 167). As to conditions: S. cerevisiae bub3 mutant strain, hits give high values. An outline of the steps:
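Mutant yeast screening strain plus compound; vehicle-treated cultures serve as the 0% inhibition reference.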

The nature of assay [6]: NCI Yeast Anticancer Drug Screen. Data for the mlh1 rad18 strain (AID 175). As to conditions: S. cerevisiae mlh1 rad18 strain growth inhibition, hits give high values. In short, it runs like this:
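Inhibition values reflect reduced growth of mutant yeast versus vehicle-treated controls following compound exposure; the mutations affect DNA damage repair.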

Where [7] appears, read: at 5.0 µM (retest, dose inferred, filed as 0.5).
The mark [8] stands for this setting: at 50.0 µM (retest, dose inferred, filed as 5.0).

The structures appear in SMILES notation. This is part of a sample that, as a whole, favours compounds with a hit. Of some 79,000 tested, about 15% had one in any assay. A number with no mark means an inactive call. Activity calls are given as the source filed them. No stated cut-off is given here; in the data, active means growth inhibition above about 70%; inactive means the rest.

Turning to `COCCN1C(=O)C2c3[nH]c4ccccc4c3C3CCC(C(C)(C)C)CC3C2C1=O` (centres undefined), the growth inhibition in assay [1] (setting [7]) was -2%; in assay [1] (setting [8]) it was 98% (active); in assay [1] (at 50.0 µM), 93.8% (active); in assay [2] (setting [7]), -1%; in assay [2] (setting [8]) it was 98% (active); in assay [2] (at 50.0 µM), 96% (active). Further, the growth inhibition in assay [3] (setting [7]) is -7%; in assay [3] (setting [8]), 98% (active); in assay [3] (at 50.0 µM), 88.7% (active); in assay [4] (setting [7]), -21%; in assay [4] (setting [8]) it was 96% (active); in assay [4] (at 50.0 µM), 95.6% (active). The growth inhibition was -4% in assay [5] (setting [7]), 94% (active) in assay [5] (setting [8]) and 94.2% (active) in assay [5] (at 50.0 µM).

With `Cc1ccc(S(=O)(=O)N(c2ccccc2-c2ccccc2)C(C)C(=O)O)cc1` (centres undefined), the growth inhibition in assay [1] (setting [7]) is 2%; in assay [1] (setting [8]), 67%; in assay [1] (at 50.0 µM), 92.3% (active); in assay [2] (setting [7]), 13%; in assay [2] (setting [8]), 80% (active); in assay [2] (at 50.0 µM), 88.3% (active). Also, the growth inhibition is 20% in assay [3] (setting [7]); 62% in assay [3] (setting [8]); 96% (active) in assay [3] (at 50.0 µM); 3% in assay [4] (setting [7]); 76% (active) in assay [4] (setting [8]); 91.5% (active) in assay [4] (at 50.0 µM). The growth inhibition in assay [5] (setting [7]) is 4%; in assay [5] (setting [8]) it was 66%; in assay [5] (at 50.0 µM) it was 82.5% (active); in assay [6] (setting [7]), 5%; in assay [6] (setting [8]) it was 87% (active); in assay [6] (at 50.0 µM), 94.3% (active).

`CCC(CC)COC(=O)C(C)=O`: the growth inhibition in assay [1] (setting [7]) was -2%; in assay [1] (setting [8]) it was 1%; in assay [1] (at 50.0 µM), -11.7%; in assay [2] (setting [7]), 2%; in assay [2] (setting [8]) it was 0%; in assay [2] (at 50.0 µM) it was 19.4%. Moreover, the growth inhibition in assay [3] (setting [7]) is 1%; in assay [3] (setting [8]), 3%; in assay [3] (at 50.0 µM), 18.1%; in assay [4] (setting [7]), -1%; in assay [4] (setting [8]), -4%; in assay [4] (at 50.0 µM), 25.6%. For the same molecule, the growth inhibition in assay [5] (setting [7]) was 0%; in assay [5] (setting [8]), 5%; in assay [5] (at 50.0 µM), 4.3%; in assay [6] (setting [7]), -1%; in assay [6] (setting [8]) it was 2%; in assay [6] (at 50.0 µM), 26.9%.

For `C=C(c1ccccc1)[N+](=O)[O-]`, the growth inhibition is 94% (active) in assay [1] (setting [7]); 99% (active) in assay [1] (setting [8]); 99.2% (active) in assay [1] (at 50.0 µM); 63% in assay [2] (setting [7]); 99% (active) in assay [2] (setting [8]); 99.4% (active) in assay [2] (at 50.0 µM). Further, the growth inhibition in assay [3] (setting [7]) was 59%; in assay [3] (setting [8]), 99% (active); in assay [3] (at 50.0 µM) it was 99.6% (active); in assay [4] (setting [7]), 37%; in assay [4] (setting [8]) it was 99% (active); in assay [4] (at 50.0 µM) it was 99.1% (active). For the same molecule, the growth inhibition is 67% in assay [5] (setting [7]); 99% (active) in assay [5] (setting [8]); 99.3% (active) in assay [5] (at 50.0 µM); 67% in assay [6] (setting [7]); 100% (active) in assay [6] (setting [8]); 99.2% (active) in assay [6] (at 50.0 µM).

Take `c1cc(C2=NCCN2)ccc1Nc1ccc(-c2cc3ccc(C4=NCCN4)cc3[nH]2)cc1`: the growth inhibition in assay [1] (setting [7]) was 99% (active); in assay [1] (setting [8]) it was 99% (active); in assay [1] (at 50.0 µM), 58.1%; in assay [2] (setting [7]), 99% (active); in assay [2] (setting [8]) it was 98% (active); in assay [2] (at 50.0 µM) it was 99.2% (active). The growth inhibition was 99% (active) in assay [3] (setting [7]); 99% (active) in assay [3] (setting [8]); 51.3% in assay [3] (at 50.0 µM); 99% (active) in assay [4] (setting [7]); 99% (active) in assay [4] (setting [8]); 98.9% (active) in assay [4] (at 50.0 µM). The growth inhibition is 99% (active) in assay [5] (setting [7]); 99% (active) in assay [5] (setting [8]); 99.3% (active) in assay [5] (at 50.0 µM); 99% (active) in assay [6] (setting [7]); 99% (active) in assay [6] (setting [8]); 98.5% (active) in assay [6] (at 50.0 µM).

Take `CCOC(=O)/C(=C/c1ccccn1)C(=O)c1ccccc1`: the growth inhibition in assay [1] (setting [7]) was 19%; in assay [1] (setting [8]), 85% (active); in assay [1] (at 50.0 µM), 85.8% (active); in assay [2] (setting [7]), 18%; in assay [2] (setting [8]), 93% (active); in assay [2] (at 50.0 µM), 85.7% (active). The growth inhibition in assay [3] (setting [7]) was 17%; in assay [3] (setting [8]) it was 85% (active); in assay [3] (at 50.0 µM), 84.8% (active); in assay [4] (setting [7]), 39%; in assay [4] (setting [8]) it was 85% (active); in assay [4] (at 50.0 µM) it was 76.7% (active). In addition, the growth inhibition is 67% in assay [5] (setting [7]); 96% (active) in assay [5] (setting [8]); 88.7% (active) in assay [5] (at 50.0 µM); 53% in assay [6] (setting [7]); 94% (active) in assay [6] (setting [8]); 79.6% (active) in assay [6] (at 50.0 µM).

Regarding `Cc1cc2c(cc1C)[n+](=O)c(C(=O)C/C(=N/NC(=O)CC#N)C(=O)Nc1ccccc1C(F)(F)F)c(C)n2[O-]`, the growth inhibition in assay [1] (setting [7]) is 53%; in assay [1] (setting [8]) it was 53%; in assay [1] (at 50.0 µM), 92.4% (active); in assay [2] (setting [7]) it was 57%; in assay [2] (setting [8]) it was 57%; in assay [2] (at 50.0 µM) it was 91% (active). Further, the growth inhibition in assay [3] (setting [7]) was 58%; in assay [3] (setting [8]), 58%; in assay [3] (at 50.0 µM), 91.8% (active); in assay [4] (setting [7]), 38%; in assay [4] (setting [8]) it was 38%; in assay [4] (at 50.0 µM), 91.5% (active). In addition, the growth inhibition in assay [5] (setting [7]) was 46%; in assay [5] (setting [8]), 46%; in assay [5] (at 50.0 µM), 94% (active); in assay [6] (setting [7]), 54%; in assay [6] (setting [8]) it was 54%; in assay [6] (at 50.0 µM), 90.8% (active).

On to `CN(C)c1ccc(C2ON=C(c3ccccc3)N2C23CC4CC(CC(C4)C2)C3)cc1` (centres undefined), for which the growth inhibition was 0% in assay [1] (setting [7]); 36% in assay [1] (setting [8]); -11.6% in assay [1] (at 50.0 µM); -11% in assay [2] (setting [7]); 3% in assay [2] (setting [8]); -3.05% in assay [2] (at 50.0 µM). Moreover, the growth inhibition is -5% in assay [3] (setting [7]); 33% in assay [3] (setting [8]); -7.15% in assay [3] (at 50.0 µM); 8% in assay [4] (setting [7]); 2% in assay [4] (setting [8]); 55.3% in assay [4] (at 50.0 µM). Further, the growth inhibition in assay [5] (setting [7]) is 14%; in assay [5] (setting [8]), 13%; in assay [5] (at 50.0 µM), -11.1%; in assay [6] (setting [7]), 4%; in assay [6] (setting [8]), 5%; in assay [6] (at 50.0 µM) it was -24%.

For the molecule `COc1ccccc1OC(=O)Oc1ccccc1OC`, the growth inhibition in assay [1] (setting [7]) is -1%; in assay [1] (setting [8]), 19%; in assay [1] (at 50.0 µM), 36.6%; in assay [2] (setting [7]) it was -3%; in assay [2] (setting [8]) it was -3%; in assay [2] (at 50.0 µM) it was -11.1%. For the same molecule, the growth inhibition in assay [3] (setting [7]) is -1%; in assay [3] (setting [8]), 12%; in assay [3] (at 50.0 µM), 9.45%; in assay [4] (setting [7]), 4%; in assay [4] (setting [8]), 4%; in assay [4] (at 50.0 µM), -37.4%. The growth inhibition was 1% in assay [5] (setting [7]); 9% in assay [5] (setting [8]); 57.8% in assay [5] (at 50.0 µM); -4% in assay [6] (setting [7]); -5% in assay [6] (setting [8]); 50% in assay [6] (at 50.0 µM).

The record behind these values is PubChem BioAssay (NCI).
